Reference: the supplement of paper PMC9694430
Several values for one entry are separate records, joined by “and”; a condition that tells them apart may be missing. Identical values can stand only once.

How the values were obtained:
Test in all cases: thermal shift delta Tm vs DMSO control; higher = stronger stabilization (binding)
Conditions in all cases: 12.5 µM; protein concentration 2 µM
[1] = test system: LOC_OS01G57100-cb003
How it was run: (§1)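 Compounds dissolved in DMSO were added to purified rice kinase domain constructs, which had been expressed in E. coli, for differential scanning fluorimetry. Each well held 19.5 μl of 2 μM kinase in 100 mM potassium phosphate pH 7.5, 150 mM NaCl, 10% glycerol and 5 × SYPRO Orange. Fluorescence was followed from 25°C to 95°C at a rate of 0.05°C/s. Shifts in Boltzmann-fitted melting temperature are triplicate means relative to DMSO-only protein.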

[2] = test system: LOC_OS01G60330-cb001
How it was run: as §1

[3] = test system: LOC_OS01G60700-cb002
How it was run: as §1

[4] = test system: LOC_OS01G63280-cb003
How it was run: as §1

[5] = test system: LOC_OS01G67340-cb003
How it was run: as §1

[6] = test system: LOC_OS01G70970-cb002
How it was run: as §1

[7] = test system: LOC_OS02G07810-cb001
How it was run: as §1

[8] = test system: LOC_OS02G08530-cb003
How it was run: as §1

[9] = test system: LOC_OS02G14120-cb001
How it was run: as §1

[10] = test system: LOC_OS02G17970-cb001
How it was run: as §1

[11] = test system: LOC_OS02G45750-cb003
How it was run: as §1

[12] = test system: LOC_OS02G54510-cb004
How it was run: as §1

[13] = test system: LOC_OS03G04050-cb001
How it was run: as §1

[14] = test system: LOC_OS03G12390-cb001
How it was run: as §1

[15] = test system: LOC_OS03G27990-cb004
How it was run: as §1

[16] = test system: LOC_OS03G50450-cb001
How it was run: as §1

[17] = test system: LOC_OS03G50810-cb003
How it was run: as §1

[18] = test system: LOC_OS04G35114-cb001
How it was run: as §1

[19] = test system: T1, LOC_OS04G38480-cb003
T1 sequence (whole entry): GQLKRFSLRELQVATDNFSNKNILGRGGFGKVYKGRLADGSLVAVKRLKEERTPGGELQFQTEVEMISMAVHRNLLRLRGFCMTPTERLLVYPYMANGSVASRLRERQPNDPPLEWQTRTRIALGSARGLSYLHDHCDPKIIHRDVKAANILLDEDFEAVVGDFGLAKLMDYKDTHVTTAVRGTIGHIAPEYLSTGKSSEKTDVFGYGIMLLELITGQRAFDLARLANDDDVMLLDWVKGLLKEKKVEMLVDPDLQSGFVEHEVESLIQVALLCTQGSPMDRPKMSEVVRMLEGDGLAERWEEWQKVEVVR
How it was run: as §1

[20] = test system: T2, LOC_OS04G41100-cb001
T2 sequence (whole entry): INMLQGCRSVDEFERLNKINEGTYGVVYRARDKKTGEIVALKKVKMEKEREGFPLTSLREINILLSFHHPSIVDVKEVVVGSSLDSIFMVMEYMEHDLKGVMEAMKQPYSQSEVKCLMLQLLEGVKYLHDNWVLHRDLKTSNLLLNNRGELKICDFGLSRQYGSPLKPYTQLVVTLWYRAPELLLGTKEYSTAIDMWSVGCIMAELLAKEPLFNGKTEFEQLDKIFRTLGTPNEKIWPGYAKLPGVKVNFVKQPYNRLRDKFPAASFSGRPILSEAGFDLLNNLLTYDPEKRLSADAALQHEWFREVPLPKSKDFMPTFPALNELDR
How it was run: as §1

Row | SMILES | thermal shift delta Tm [1] | thermal shift delta Tm [2] | thermal shift delta Tm [3] | thermal shift delta Tm [4] | thermal shift delta Tm [5] | thermal shift delta Tm [6] | thermal shift delta Tm [7] | thermal shift delta Tm [8] | thermal shift delta Tm [9] | thermal shift delta Tm [10] | thermal shift delta Tm [11] | thermal shift delta Tm [12] | thermal shift delta Tm [13] | thermal shift delta Tm [14] | thermal shift delta Tm [15] | thermal shift delta Tm [16] | thermal shift delta Tm [17] | thermal shift delta Tm [18] | thermal shift delta Tm [19] | thermal shift delta Tm [20]
1 | CC(C)Nc1cc(-c2c[nH]c(C(=O)N[C@H](CO)c3cccc(Cl)c3)c2)c(Cl)cn1 | 2.03 °C | 1.73 °C | 1.28 °C | 0.91 °C | 1.23 °C | 0.59 °C | 1.19 °C | 1.18 °C | 1.13 °C | 1.49 °C | 0.06 °C | 0.08 °C | 0.57 °C | 1.86 °C | 0.44 °C | 0.2 °C | 0.3 °C | 1.54 °C | 1.63 °C | 1.97 °C
2 | O=c1ccc2ccc(O)c(O)c2o1 [Daphnetin] | 4.5 °C | 1.15 °C | 1.06 °C | 0.68 °C | 0.06 °C | 0.05 °C | 1.27 °C | 1.2 °C | 0.72 °C | 1.06 °C | 1.1 °C | 0.54 °C | 0.75 °C | -0.23 °C | 0.69 °C | 1.08 °C | 0.83 °C | 0.8 °C | 1.96 °C | 0.36 °C
3 | Cc1cc(O)c2c(c1)C(=O)c1cccc(O)c1C2=O [Chrysophanic Acid] | 5.05 °C | 0.02 °C | 0.52 °C |  |  | -3.4 °C | 0.6 °C | -0.63 °C | -2.71 °C | 1.94 °C | 0.14 °C | -1.28 °C | -0.08 °C | -1.54 °C | 0.02 °C | 0.03 °C | -0.82 °C | 0.09 °C | -1.19 °C | 0.06 °C
4 | Cc1cc(Nc2cc(N)ncn2)c(=O)n2c1C(=O)NC21CCCCC1 | 1.68 °C | 0.51 °C | -0.25 °C | -0.02 °C | 0.19 °C | 0.38 °C | -1.2 °C | 0.72 °C | 2.1 °C | -0.32 °C | 0.8 °C | 0.09 °C | 0.28 °C | 0.13 °C | 0.19 °C | 0.47 °C | 0.4 °C | 0.45 °C | 0.09 °C | 0.53 °C
5 | O=C(O)c1cc(O)c2c(c1)[C@@H]([C@H]1c3cc(C(=O)O)cc(O)c3C(=O)c3c(O[C@@H]4O[C@H](CO)[C@@H](O)[C@H](O)[C@H]4O)cccc31)c1cccc(O[C@@H]3O[C@H](CO)[C@@H](O)[C@H](O)[C@H]3O)c1C2=O [Sennoside B] | 5.41 °C |  | 2.73 °C | 19.9 °C |  | 1.98 °C | 0.69 °C | 0.42 °C | 0.03 °C | 3.25 °C | 0.1 °C | -0.47 °C | 1.23 °C | 0.74 °C | 0.89 °C | 0.17 °C | 1.04 °C | 0.32 °C | 3.9 °C | 0.24 °C
6 | CNC(=O)c1cc(Oc2ccc(NC(=O)Nc3ccc(Cl)c(C(F)(F)F)c3)c(F)c2)ccn1 [Regorafenib (BAY 73-4506)] | 0.31 °C | 0.62 °C | 0.77 °C | 1.71 °C | -0.62 °C | 0.36 °C | 0.73 °C | 0.93 °C | -0.11 °C | 0.55 °C | 0.96 °C | 0.56 °C | 0.64 °C | 0.1 °C | 0.17 °C | 0.33 °C | 0.11 °C | 0.48 °C | 0.48 °C | 0.52 °C
7 | CN(C)Cc1cccc(N/C(=C2\C(=O)Nc3cc(C(N)=O)ccc32)c2ccccc2)c1 | 0.28 °C | 1.3 °C | 0.57 °C | 0.43 °C | 0.19 °C | 0.87 °C | 0.75 °C | 1.55 °C | 1.2 °C | 0.67 °C | 1.35 °C | 0.37 °C | 0.38 °C | 3.49 °C | 3.05 °C | 0.35 °C | 1.47 °C | 3.48 °C | 0.38 °C | 0.47 °C
8 | O=c1[nH]nc(Sc2ncc([N+](=O)[O-])s2)n1-c1ccc2c(c1)OCCO2 | 6.97 °C | 0 °C | 4.73 °C |  | -6.49 °C | -7.96 °C | 1.41 °C | 1.83 °C |  | 3.38 °C | 1.36 °C | -0.1 °C | 0.22 °C | -1.14 °C | 0.03 °C | 0.84 °C | -0.33 °C | 0.5 °C | 3.06 °C | -0.54 °C
9 | CC(C)(C)c1cc(/C=C(\C#N)C(N)=S)cc(C(C)(C)C)c1O [Tyrphostin AG 879] | 5.01 °C | 3.04 °C | 4.7 °C |  |  | 2.23 °C | 2.55 °C | 2.78 °C | 4.98 °C | 3.25 °C |  | 6.54 °C | 0.85 °C | 2.51 °C | 1 °C | 0.98 °C | 2.05 °C | 1.68 °C | 2.13 °C | 1.27 °C
10 | COc1cc2ncnc(Nc3ccc(F)c(Cl)c3)c2cc1OCCCN1CCOCC1 [Gefitinib (ZD1839)] | 0.37 °C | 0.16 °C | 1.04 °C | 0.4 °C | -0.59 °C | 0.28 °C | 0.77 °C | 0.6 °C | 4.78 °C | 0.15 °C | 1.36 °C | 0.04 °C | 0.31 °C | 1.33 °C | 0.64 °C | 0.05 °C | 1.04 °C | 4.83 °C | 1.76 °C | 0.77 °C
11 | Cc1cnc(-c2cnc(NCCNc3ccc(C#N)cn3)nc2-c2ccc(Cl)cc2Cl)[nH]1 | 0.99 °C and 1.83 °C | 0.47 °C and 0.68 °C | 0.39 °C and 1.43 °C | 1.2 °C and 1.03 °C | 0.03 °C and 0.47 °C | 1.08 °C and 1.19 °C | 1.11 °C and 0.87 °C | 0.72 °C and 0.68 °C | 0.07 °C and 0.44 °C | 0.65 °C and 2.15 °C | 1.15 °C and 1.22 °C | 0.15 °C and -0.03 °C | 0.11 °C and 0.6 °C | 0.22 °C and 0.78 °C | 0.17 °C and 0.28 °C | -0.06 °C and 0.47 °C | 0.98 °C and 1.26 °C | 0.11 °C and 0.59 °C | 0.39 °C and 1.23 °C | 0.54 °C and 0.66 °C
